The list is not random: actives were taken first. Their share in the collection is about 12%.
G9a block: blocks human histone lysine methyltransferase G9a | Q96KQ7 | G9a H3K9 monomethylation, AlphaScreen, 2 h | Potency, µM (top dose mostly 102 µM), inactives show top-dose activity, negative = inhibition, usual class: inhibitors | 350,000 compounds, 8.8% hits | AID 504332; note: potency is the fitted concentration of half-maximal effect; % is set by controls: 0 for no effect and ±100 for the full control effect; nearly all actives have a fitted effect of over 75% in size
Target sequence (Q96KQ7 913-1193 limits assumed): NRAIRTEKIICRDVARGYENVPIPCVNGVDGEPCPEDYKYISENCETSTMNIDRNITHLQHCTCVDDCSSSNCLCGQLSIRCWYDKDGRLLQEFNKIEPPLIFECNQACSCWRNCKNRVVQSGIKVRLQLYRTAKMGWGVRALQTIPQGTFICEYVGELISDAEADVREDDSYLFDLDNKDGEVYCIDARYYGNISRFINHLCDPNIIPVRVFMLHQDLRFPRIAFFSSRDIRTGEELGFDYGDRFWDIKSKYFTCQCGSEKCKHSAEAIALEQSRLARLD
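Quantitative HTS format: methyltransferase activity on a biotin-tagged H3K9 peptide is measured by AlphaScreen, using a rabbit anti-monomethyl-H3K9 antibody with streptavidin donor and anti-IgG acceptor beads. Final levels are 20 nM enzyme, 500 nM peptide, 20 uM SAM; 2 h RT.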
PLK1 PBD inh: inhibitors of human PLK1 polo-box domain binding. P53350. Plk1 PBD binding of FITC phosphopeptide, fluorescence polarization. Potency, µM, without a hit: max response, negative = inhibition, hits mostly inhibitors. 360,000 compounds, 2.8% hits. AID 720504; note: potency is the fitted concentration of half-maximal effect; series mostly up to about 57 µM; % is set by controls: 0 for no effect and ±100 for the full control effect; nearly all actives have a fitted effect of over 65% in size
JMJD2A Tudor: blocks the human JMJD2A Tudor domain; O75164; AlphaScreen JMJD2A-Tudor / H3K4me3 peptide binding; Potency, µM (highest dose often 114 µM), for the others: at the top dose activity change, negative = inhibition, usual class: inhibitors; 390,000 compounds, 4.4% hits; AID 504339; note: potency is the fitted concentration of half-maximal effect; % is set by controls: 0 for no effect and ±100 for the full control effect; nearly all actives have a fitted effect of over 50% in size
BAZ2B block: inhibitors of human BAZ2B bromodomain. Q9UIF8. AlphaScreen BAZ2B-H3K14Ac peptide displacement. Potency, µM (top dose mostly 114 µM), inactives show top-dose activity change, negative = inhibition, most hits filed as inhibitors. 360,000 compounds, 4.4% hits; note: potency is the fitted concentration of half-maximal effect; % is set by controls: 0 for no effect and ±100 for the full control effect; nearly all actives have a fitted effect of over 60% in size
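AlphaScreen displacement of biotin-H3(5-23)K14Ac peptide (50 nM final) from BAZ2B (50 nM final) in PBS pH 7.4, 0.01% Tween-20; complex preformed 30 min RT, then compounds (top 110 uM) 30 min RT, beads 20 min dark.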
PI5P4K alpha inh: PI5P4K alpha (human) kinase inhibition. max response, %. P48426. 330,000 compounds, 1.2% hits. PI5P4Kalpha enzyme, ADP-Glo luminescence, 60 min; active compounds read low; active = max response of -50% or lower; inconclusive = between -30% and -50%; inactive = -30% or higher; note: value at the top dose of about 77 µM; % is set by controls: 0 for no effect and ±100 for the full control effect
Target sequence (P48426 whole entry, looked up): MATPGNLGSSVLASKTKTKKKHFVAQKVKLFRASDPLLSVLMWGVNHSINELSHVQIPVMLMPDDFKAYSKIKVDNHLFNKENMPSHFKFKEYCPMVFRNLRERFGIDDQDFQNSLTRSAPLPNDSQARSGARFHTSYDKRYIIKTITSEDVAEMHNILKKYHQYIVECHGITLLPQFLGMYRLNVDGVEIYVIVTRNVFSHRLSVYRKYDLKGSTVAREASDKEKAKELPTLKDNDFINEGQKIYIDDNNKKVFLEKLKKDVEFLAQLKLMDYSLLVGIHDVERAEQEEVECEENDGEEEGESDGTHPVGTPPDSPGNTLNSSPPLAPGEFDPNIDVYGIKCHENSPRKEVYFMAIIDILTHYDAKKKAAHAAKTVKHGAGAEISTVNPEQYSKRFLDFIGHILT
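Reactions run in 0.038 M HEPES pH 7.4, 0.28 mM EGTA, 0.1% CHAPS and 5% DMSO, with PI5P4Kalpha, substrate, compound and 5 microM ATP final, one hour at room temperature. Readout is ADP-Glo luminescence.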
HP1b binding inh: inhibitors of HP1-beta chromodomain binding to methylated histone tails; P83916; AlphaScreen HP1-beta / biotin-H3K9me3 peptide binding; Potency, µM (top dose mostly 114 µM), for inactives: at the top dose activity change, negative = inhibition, usual class: inhibitors; 390,000 compounds, 0.56% hits; AID 540317; note: potency is the fitted concentration of half-maximal effect; nearly all actives have a fitted effect of over 70% in size
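Compound inhibition of the preformed complex between 50 nM HP1-beta and 50 nM biotinylated H3K9me3 peptide was read by AlphaScreen. Buffer was PBS pH 7.4 with 0.01% Tween-20. Incubations ran 30 min at room temperature, with 10 ug/mL donor/acceptor beads.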
* hit, by the source's call; ? = inconclusive; nt = no result given; [ ] = another dose, or the depositor's remark. Unless noted, calls come from the whole dose curve; as a rule, active = well fitted curve in the direction sought with a large enough effect; inconclusive = small, poorly fitted or top-dose-only effect, or another doubt; inactive = no such curve, though single readings can be large; an effect the other way counts as inactive or inconclusive.

SMILES | G9a block | PLK1 PBD inh | JMJD2A Tudor | BAZ2B block | PI5P4K alpha inh | HP1b binding inh
CC(C)Nc1nc(NC(C)C)nc(C(=O)OCCO)n1 | ? | -9% | 50µM* | 35µM* | 0 | 30%
Cc1ccccc1N(CC(=O)N1CCN(c2ccccc2)CC1)S(C)(=O)=O | 50µM* | -21% | -18% | -4% | -2 | 23%
O=C(CSc1ccncc1)Nc1ccc(S(=O)(=O)Nc2nccs2)cc1 | nt | -24% | -29% | ? | -13 | 2%[57 µM]
O=C(CC(c1cccs1)N1Cc2ccccc2C1=O)Nc1ccc(Cl)cc1 (stereo not given) | -8%[59 µM] | nt | -6% | -7% | nt | 29%
CN1CCc2c(sc3c2C(=O)NC(c2ccc(OC(=O)c4ccc(Cl)cc4)cc2)N3)C1 (stereo not given) | 16µM* | nt | -11% | ? | nt | 22%
CCNC(=O)c1cnc2c(-c3ccccc3)c(C)nn2c1C | 7%[59 µM] | nt | -10% | -9% | nt | 73%
Cc1nc(C(=O)NCCO)cc2c1[nH]c1ccccc12 | 12% | -4% | -12% | -18% | -3 | 22%
CSc1nc(O)c(C(c2ccc(OC(C)C)cc2)c2c(O)nc(SC)[nH]c2=O)c(=O)[nH]1 | nt | 11µM* | ? | nt | -29 | 3%
Cc1ccccc1Nc1c(-c2ccc(Cl)s2)nc2ccccn12 | nt | nt | -13% | nt | nt | 12%
COc1ccc(OC)c(NC(=O)c2c(NCc3ccc(N(C)C)cc3)sc3c2CCCC3)c1 | 13µM* | nt | 11µM* | 11µM* | nt | -25%
CCOc1ccc(C(=O)Nc2c(C(=O)Nc3ccccc3F)oc3ccccc23)cc1OCC | -11%[59 µM] | nt | -6% | -15% | nt | 28%
S=C(NCCCc1cnc[nH]1)NCCCN(Cc1ccc(Cl)cc1)c1ccc(Br)cn1 | nt | nt | 50µM* | nt | nt | nt
O=C(COC(=O)c1ccccc1Br)NC1CCCC1 | 40µM* | -3% | 3% | -14% | 4 | 21%
CCOC(=O)Cc1csc(NC(=O)NC2(C(F)(F)F)Oc3ccc(Cl)cc3O2)n1 (stereo not given) | 25µM* | 17µM* | ? | -7% | -15 | 7%
O=c1c2c(-c3ccc(Cl)cc3)csc2ncn1/N=C/c1cccc([N+](=O)[O-])c1O | 40µM* | ? | 40µM* | 50µM* | -71* | -17%
Cc1cnc(NC(=O)CCCc2nc3ccccc3s2)s1 | 35µM* | ? | -7% | -9% | -16 | 8%
Cc1ccc(-c2cc(C(F)(F)F)n3ncc(C(=O)O)c3n2)cc1 | ? | 30µM* | -11%[11.4 µM] | -3% | -10 | 14%
Cc1ccc(C(C2C(=O)CC(C)(C)CC2=O)C2C(=O)CC(C)(C)CC2=O)s1 | 45µM* | 2.7µM* | -32% | ? | -17 | 14%
C/C(CCc1ccc2c(c1)OCO2)=N\NC(=O)c1ccccc1 | -6%[59 µM] | -9% | -22% | 0% | 1 | 0%
O=C(NNc1c2ccccc2nc2ccccc12)c1ccc(O)cc1 | ? | -5% | -32% | 28µM* | -28 | ?
O=C(Nc1ccccc1C(=O)NC(Cc1ccccc1)C(=O)NC1CCCCCC1)c1ccccc1 (stereo not given) | 1%[12.7 µM] | 27µM* | -10%[11.4 µM] | 0% | -6 | -6%
COC(=O)/C=C1\SC(=NC(=O)c2cccc(Cl)c2)NC1=O | 3%[0.0925 µM] | ? | -23% | ? | -4 | -6%
COc1ccc(-c2csc(-c3ccc(O)cc3)n2)cc1 | 28% | 21µM* | -10%[11.4 µM] | -11% | 16 | 3%
COc1cc(S(=O)(=O)n2ccc(C)n2)c(C)cc1C | nt | -8% | nt | nt | 7 | nt
COc1ccc(C(=O)N2CCN(Cc3ccc(OC)c(OC)c3)CC2)cc1 | ? | 7% | 3.2µM* | ? | -12 | ?
SMILES | G9a block | PLK1 PBD inh | JMJD2A Tudor | BAZ2B block | PI5P4K alpha inh | HP1b binding inh
COc1ccc(C2CC(=O)C3=C(C2)NC(C)=C(C#N)C3c2ccc(N(C)C)cc2)cc1 (stereo not given) | 13µM* | -3% | ? | ? | 4 | ?
CCc1ccccc1NC(=O)CN(C1CCCCC1)S(C)(=O)=O | -4%[0.501 µM] | -7% | 1% | -7% | -4 | 45%
COc1ccc(NC(=O)CN(C)CC(=O)N2CC(=O)Nc3ccccc32)cc1 | nt | -12% | -19% | nt | 4 | 16%
Cc1cccc(C)c1NC(=S)/C(=C(\[O-])c1cccs1)[n+]1ccccc1 | 7.9µM* | -14% | -31% | 0% | -10 | 37%
Cc1ccc(Nc2nc(N)nc(CN3CCc4ccccc4C3)n2)cc1 | -31% | -10% | ? | ? | 2 | 2%
CCn1c(SCC(=O)Nc2cc(C)on2)nnc1-c1ccc(OC)cc1 | 9% | -8% | -9% | -1% | 0 | 22%
CCOC(=O)c1cc(-c2ccccc2)sc1NC(=O)c1ccc(OC)cc1 | ? | 5.3µM* | ? | -33% | -28 | ?
COc1ccc(S(=O)(=O)c2cn(C)c3cc(N4CCCCCC4)c(F)cc3c2=O)cc1 | 6%[59 µM] | nt | -2% | 3% | nt | 29%
COc1cc(CNc2ncnc3c2ncn3[C@H]2CN(Cc3ccc(Cl)cc3)C[C@@H](CO)O2)cc(OC)c1OC | nt | -14% | nt | nt | 5 | nt
COc1ccc(NC(=O)CS(=O)(=O)c2ccc(Br)cc2)cc1 | -3% | -6% | -6% | -18% | 0 | -2%
COc1cc(CN2CCN(C(=O)CC(C)C)CC2)c([N+](=O)[O-])cc1OC | 18µM* | 3% | 22µM* | 45µM* | -1 | ?
Cc1nnc(NC(=O)CSc2ccccn2)s1 | 1% | -10% | -9% | 6% | nt | 36%
CC(=O)N1CCN(CC(=O)c2ccc(Br)cc2)CC1 | 2µM* | -6% | -12% | -4% | -7 | 61%
CC(=O)N1c2ccc(S(=O)(=O)NCCC(=O)Nc3ccc(OC(F)(F)F)cc3)cc2CC1C (stereo not given) | 8%[59 µM] | 6.7µM* | ? | -3% | -19 | 22%
Cc1ccc(-c2nn(CC(=O)NC3CCCCC3)c3c2cnc2ccc(F)cc23)cc1C | 16%[59 µM] | nt | -12% | -7% | nt | 29%
O=C(Nc1ccc(Cl)cc1)N1CCN(c2ccc3nnc(-c4ccc(F)cc4)n3n2)CC1 | 6%[59 µM] | -4% | -17% | 11% | -9 | 13%
CCN1C(=O)CC(c2ccc(OC(C)C)cc2)C1=O (stereo not given) | 7% | -2% | -3% | -10% | 1 | 6%
